Inconclusive results are not listed. The source made the active and inactive calls. Calls follow the shape of the dose curve; as a rule, active = well fitted cell-killing curve with a large enough effect in the repeat runs; inconclusive = weak or mixed curves, or effect the other way; inactive = no such curve, though single readings can be large or run the other way.
assay: qHTS assay to identify small molecule antagonists of the thyroid receptor (TR) signaling pathway - cell viability counter screen (AID 743064); conditions: GH3.TRE-Luc viability, CellTiter-Fluor, 24 h; series mostly up to 70.3 µM; activity change, negative = cytotoxic: at the top concentration; also: nearly all actives have a fitted effect of over 50% in size
Excerpt: National Center for Advancing Translational Sciences [NCATS]
NIH Chemical Genomics Center [NCGC]
U.S. Environmental Protection Agency [EPA]
National Institutes of Environmental Health Sciences [NIEHS]
National Toxicology Program [NTP]
U.S. Food and Drug Administration [FDA]
Thyroid receptor (TR), a nuclear hormone receptor, plays an important role in development, proliferation, differentiation, metabolism, brain function, and cardiovascular system. […] To profile the Tox21 10K compound library in TR signaling, a cell-based GH3-TRE-Luc assay (GH3.TRE-Luc cell line, developed by the laboratory of Dr. Albertinka J. Murk, Wageningen University) was used to measure the inhibition of TR. GH3 (rat pituitary tumor) cells stably expressing a TR activity sensor consisting of two TR response elements and a luciferase reporter gene. The cytotoxicity of the Tox21 compound library against the GH3.TRE-Luc cell line was tested in parallel by measuring the cell viability using CellTiter-Fluor assay (Promega, Madison, WI) in the same wells.
Tox21 Assay Protocol Summary:
GH3.TRE-Luc cells were dispensed at 1500 cells/4 uL/well into 1536-well white solid bottom plates using a Multidrop Combi dispenser (Thermo Fisher Scientific Inc., Waltham, MA). After the assay plates were incubated at 37 C for 4 hours, 23 nL of library compound or DMSO controls was transferred to the assay plates by a pintool station (Kalypsys, San Diego, CA), followed by addition of 1 ul of T3 (1 nM, final concentration in the wells) to stimulate TR transactivation. The assay plates were incubated at 37 C for 23.5 h, and then 1 uL of CellTiter-Fluor reagent (Promega, Madision, WI) of measuring cytotoxicity was added to each well using a Bioraptr Flying Reagent Dispenser (FRD) workstation (Beckman Coulter, Indianapolis, IN, USA). The plates were incubated at 37C and 5% CO2 for additional 30 min, and fluorescence intensity was measured by a ViewLux plate reader (PerkinElmer, Shelton, CT).
% is scaled to controls: 0 for no effect and ±100 for the full control effect; potency is read from the fitted curve at half-maximal effect.

Structure (SMILES) | Potency | activity change, negative = cytotoxic
CCC(=O)c1ccc2c(c1)N(CCCN(C)C)c1ccccc1S2 | 7.5 µM (active) | –
CN1CCN(c2c(F)cc3c(=O)c(C(=O)O)cn(CCF)c3c2F)CC1 | – | -4.8% (inactive)
C1CCOC1 | – | 4.74% [at 95 µM] (inactive)
CC1=C(O)C(=O)OC1C (stereo not given) | – | 15.7% (inactive)
OCc1ccccc1O | – | -16% (inactive)
ICCc1ccccc1 | – | 19.7% (inactive)
Cc1cc(NS(=O)(=O)c2ccc(N)cc2)nc(C)n1 | – | 19.3% (inactive)
CCc1nnc(NS(=O)(=O)c2ccc(N)cc2)s1 | – | -7.23% (inactive)
CCOC(=O)c1ccccc1O | inactive | –
CC(C)(C)c1cccc(O)c1 | – | 1.2% (inactive)
Cc1cc2c(s1)Nc1ccccc1N=C2N1CCN(C)CC1 | 13.3 µM (active) | –
Cc1nc(-c2ccccn2)ncc1C(=O)Nn1cc(C)c2cc(F)ccc21 | – | 18.9% (inactive)
Nc1ccc2ccccc2c1S(=O)(=O)O | – | -0.739% [at 95 µM] (inactive)
CC(C)NCC(O)COc1ccc(CCOCC2CC2)cc1 (stereo not given) | – | -3.6% (inactive)
CCN[C@H]1CN(CCCOC)S(=O)(=O)c2sc(S(N)(=O)=O)cc21 | – | 20.9% [at 32.5 µM] (inactive)
CN1CCN(C2=Nc3cc(F)ccc3Cc3ccccc32)CC1 | 11.9 µM (active) | –
CC/C=C\CCOC(=O)C(C)C | – | 2.02% (inactive)
CC(=O)Oc1cc(C(C)C)c(OCCN(C)C)cc1C | – | -8.53% [at 32.5 µM] (inactive)
CC(C)C1=CC2=CC[C@@H]3[C@](C)(CCC[C@@]3(C)C(=O)O)[C@H]2CC1 | – | -26.5% (inactive)
NNS(=O)(=O)c1ccc(Oc2ccc(S(=O)(=O)NN)cc2)cc1 | – | -0.394% (inactive)

Structure (SMILES) | Potency | activity change, negative = cytotoxic
CC(CNC1CCCCC1)OC(=O)c1ccccc1 (stereo not given) | – | 26.4% [at 32.5 µM] (inactive)
CC(C)C[C@H](NC(=O)OCC1c2ccccc2-c2ccccc21)C(=O)O | – | 0.891% (inactive)
COC(=O)C(C)O (stereo not given) | – | 0% [at 95 µM] (inactive)
FC(F)(F)c1ccccc1 | – | 0.0573% (inactive)
CCOC(=O)C(Br)c1ccccc1 (stereo not given) | – | 12.8% (inactive)
CCN(O)CC | – | 9.74% (inactive)
CCC1(C)NC(=O)NC1=O (stereo not given) | – | -0.0618% (inactive)
O=c1[nH]cnc2c1ncn2[C@@H]1O[C@H](CO)[C@@H](O)[C@H]1O | – | 0.011% (inactive)
COc1cc(Cl)ccc1Cl | – | 1.61% [at 95 µM] (inactive)
CCN(CC)CCOc1ccc(Cc2ccccc2)cc1 | 11.9 µM (active) | –
Cc1cc(S(=O)(=O)O)c(N)cc1Cl | – | -0.392% [at 95 µM] (inactive)
Cc1ncc(CO)c(CN)c1O | – | 22.1% (inactive)
COc1ccc(Nc2ccc(OC)cc2)cc1 | – | -4.95% [at 95 µM] (inactive)
CN(C)C(=O)NC1(c2ccccc2)CCN(CCC[C@]2(c3ccc(Cl)c(Cl)c3)CCCN(C(=O)c3ccccc3)C2)CC1 | 5.17 µM (active) | –
CCCCC(=O)O[C@]1(C(=O)CO)[C@H](C)C[C@H]2[C@@H]3CCC4=CC(=O)C=C[C@]4(C)[C@@]3(F)[C@@H](O)C[C@@]21C | – | 6.94% (inactive)
Cc1c(-c2ccccc2)oc2c(C(=O)OCCN3CCCCC3)cccc2c1=O | – | 6.65% [at 32.5 µM] (inactive)
CC(C)S | – | -7.04% [at 95 µM] (inactive)
Cc1ccc(C(C)C)cc1O | – | 9.31% (inactive)
CCCCCCC | – | -4.52% [at 95 µM] (inactive)
O=C1N(c2ccccc2)c2ccccc2C1(Cc1ccncc1)Cc1ccncc1 | – | 6.06% (inactive)
